Screening results: PubChem BioAssay, National Center for Advancing Translational Sciences (NCATS)
An excerpt weighted towards active compounds, which were near 3.1% of everything screened.
Vif-APOBEC3F blk – Vif-A3F binding inhibition | HeLa A3F-eYFP + Vif (tagged APOBEC3F with the HIV-1 protein that degrades it), YFP fluorescence increase | Potency, µM (top dose mostly 46.1 µM), without a hit: at the highest dose activity, negative = active | hit rate 0.2% among 390,000; note: potency is the fitted concentration of half-maximal effect; % of control where 0% means no effect; nearly all actives have a fitted effect of over 65% in size
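Fluorescence increase (Ex 488/Em 500-530) after overnight compound treatment at 37 deg C flags inhibition of Vif-driven A3F-eYFP loss in stable HeLa A3F-eYFP/Vif cells seeded overnight beforehand.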
TSHR antag – antagonists of human thyroid stimulating hormone receptor; P16473; TSHR-expressing cells, TSH-stimulated cAMP HTRF, 2 h; stronger effect = lower value; activity change, negative = inhibition, % at 11.5 µM; hit rate 0.2% among 330,000;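 active = activity change below a set negative limit, meaning inhibition stronger than a set level, cut at about -70% in these data; inconclusive = activity change between two set negative limits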; note: % is set by controls: 0 for no effect and ±100 for the full control effect
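Freshly harvested TSHR cells receive pin-tooled compound, then EC80 TSH at 4nM final. After 2 hours at 37 deg C, antibody in lysis buffer and cAMP-d2 are added; 30 minutes at ambient temperature precede the HTRF read.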
PLK1 PBD block – blocks phosphopeptide binding to human PLK1 polo-box domain; AID 720504; Potency, µM, for the others: max response, negative = inhibition, most hits filed as inhibitors; hit rate 2.8% among 360,000; P53350; Plk1 PBD binding of FITC phosphopeptide, fluorescence polarization; note: potency is the fitted concentration of half-maximal effect; series mostly up to about 57 µM; % is set by controls: 0 for no effect and ±100 for the full control effect; nearly all actives have a fitted effect of over 65% in size
Target sequence (P53350 whole entry, looked up, the tested form may be a part): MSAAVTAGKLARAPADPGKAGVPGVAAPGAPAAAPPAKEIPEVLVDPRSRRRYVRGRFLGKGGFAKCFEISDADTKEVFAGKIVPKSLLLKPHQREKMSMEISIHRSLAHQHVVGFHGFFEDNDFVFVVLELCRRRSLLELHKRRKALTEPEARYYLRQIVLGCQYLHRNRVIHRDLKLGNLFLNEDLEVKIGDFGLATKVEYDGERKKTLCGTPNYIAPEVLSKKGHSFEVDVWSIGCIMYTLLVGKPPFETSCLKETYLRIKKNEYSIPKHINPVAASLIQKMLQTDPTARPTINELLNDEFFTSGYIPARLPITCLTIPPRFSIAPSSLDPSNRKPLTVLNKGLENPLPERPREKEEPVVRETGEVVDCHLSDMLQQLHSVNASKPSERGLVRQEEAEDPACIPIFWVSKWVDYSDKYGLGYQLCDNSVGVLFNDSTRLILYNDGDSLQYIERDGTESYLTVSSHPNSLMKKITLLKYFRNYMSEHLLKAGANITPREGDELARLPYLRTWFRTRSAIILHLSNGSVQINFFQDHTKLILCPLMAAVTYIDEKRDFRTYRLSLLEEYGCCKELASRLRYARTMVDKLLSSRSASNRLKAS
Vif-APOBEC3G blk – blocks the Vif interaction with human APOBEC3G | Q9HC16 | HeLa A3G-eYFP + Vif (tagged APOBEC3G with the HIV-1 protein that degrades it), YFP fluorescence, overnight | Potency, µM (doses to about 46.1 µM), for inactives: top-dose activity, negative = active, hits mostly inhibitors | hit rate 0.076% among 410,000 | AID 602310; note: potency is the fitted concentration of half-maximal effect; % is set by controls: 0 for no effect and ±100 for the full control effect; nearly all actives have a fitted effect of over 60% in size
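Read-out is eYFP fluorescence (Ex 488/Em 500-530) from Vif-expressing HeLa A3G-eYFP cells; more signal means A3G escaped Vif-mediated degradation. Cells plated overnight, compound pinned in, incubated overnight at 37 deg C.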
VDR inh – blocks the human vitamin D receptor. P11473. VDR-SRC2-3 peptide fluorescence polarization, 2 h. Potency, µM, inactives show max response, negative = inhibition, most hits filed as inhibitors. hit rate 0.93% among 400,000; note: potency is the fitted concentration of half-maximal effect; % is set by controls: 0 for no effect and ±100 for the full control effect
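Measured by FP: displacement of SRC2-3 coactivator peptide from VDR by library compounds, following a two-hour ambient incubation.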
The depositor's hits bear a star; ? = inconclusive; nt = no result shown; ! = not active in a repeat. Unless noted, calls come from the whole dose curve; as a rule, active = well fitted curve in the direction sought with a large enough effect; inconclusive = small, poorly fitted or top-dose-only effect, or another doubt; inactive = no such curve, though single readings can be large; an effect the other way counts as inactive or inconclusive.

SMILES	Vif-APOBEC3F blk	TSHR antag	PLK1 PBD block	Vif-APOBEC3G blk	VDR inh
CCOc1cc(C2C(C#N)=C(N)SC(N)=C2C#N)ccc1OCCN1CCOCC1	-1%	-1	27µM*	2%	?
Cc1cc(/C=C2\SC(=S)N(Cc3ccco3)C2=O)c(C)n1-c1ccccc1	20µM*	-2	-18%	?	0%
COc1ccc(-c2csc(NC(=O)Cc3ccccc3)n2)cc1OC	-9%	7	-7%	1%	15%
O=C(CCCNC(=O)c1ccc(Cl)cc1)Nc1ccc(S(=O)(=O)Nc2ncccn2)cc1	3%	0	27µM*	1%	?
O=C(NC(=S)Nc1cccc2c(O)cccc12)c1ccco1	-3%	11	24µM*	-8%	-23%
Nc1cc(N)nc(SCC(=O)c2ccccc2)n1	-3%	-1	24µM*	-2%	-7%
Fc1ccccc1C1CC(c2ccco2)=Nc2ccccc2S1 (configuration not stated)	-14%	44	-13%	-23%	79µM*
CN(C(=O)c1ccc2c(=O)n3c(nc2c1)CCCCC3)c1ccccc1F	-8%	-2	-14%	2%	4%
O=C(CC(=O)c1ccccc1)c1ccccc1	-2%	nt	-8%	-4%	-14%
CC(=O)NC1=NN(C(C)=O)C(c2ccccc2)S1 (configuration not stated)	-13%	-6	4.7µM*	-1%	?
CC(C)(C)Nc1oc(-c2ccccc2)nc1-c1cccc2ccccc12	nt	nt	nt	nt	9%
Cc1cccc(OCC(=O)Nc2nc3ccc([N+](=O)[O-])cc3s2)c1	-14%	-32	-3%	-16%	16%
COC(=O)[C@@]1(C)[C@H]2C(=O)N(Cc3ccccc3)C(=O)[C@H]2[C@H]2CN=C(SCc3ccccc3)N21	4%	23	-18%	0%	-13%
OC1c2ccccc2N=C2CCCN21 (configuration not stated)	nt	nt	nt	nt	-2%
COCC(=O)Nc1cc(C)cn(Cc2c(F)cccc2Cl)c1=O	13%	-28	3.4µM*	-6%	?
COCc1nnc(NC(=O)COc2ccc3c(c2)OCO3)s1	2%	2	17µM*	-3%	8%
Cc1cc(Nc2ccc(Br)c(C)c2)n2nc(C)nc2n1	-11%	8	30µM*	-1%	?
CCN(Cc1ccccc1)S(=O)(=O)c1ccc(F)c(C(=O)Nc2cc(C(F)(F)F)ccc2Cl)c1	-1%	nt	nt	2%	-10%
CN(Cc1ccccc1)C(=O)[C@H](Cc1ccc2ccccc2c1)NC(=O)[C@@H]1C[C@@H](O)CN1C(=O)c1cn(C)c2ccccc12	nt	nt	nt	nt	3%
C=CC(C)(O)CC1[C@@]2(C)CCCC(C)(C)C2CC[C@]1(C)O (some centres not stated)	nt	nt	nt	nt	-2%
c1coc(-c2cc(C3CCNCC3)[nH]n2)c1	1%	6	-11%	-3%	-12%
Cc1cc(=O)oc2cc(OCC(=O)N3CCOCC3)ccc12	0%	-1	27µM*	0%	-15%
CN1CCN(C2=C(Cl)C(=O)N(C3CCCCC3)C2=O)CC1	-11%	-9	-8%	-7%	1%
Cc1ccc(S(=O)(=O)N2C(=O)C(c3ccccc3)SC2=Nc2ccccc2)cc1 (configuration not stated)	-3%	5	9.5µM*	-4%	?
CC(C)n1c(N)c(C#N)c2ccc([N+](=O)[O-])cc2c1=O	?	-11	-14%	-14%	-5%
SMILES	Vif-APOBEC3F blk	TSHR antag	PLK1 PBD block	Vif-APOBEC3G blk	VDR inh
O=[N+]([O-])c1ccc(SCCc2ccccn2)cc1	1%	-11	17µM*	-2%	-11%
CCCc1nc(SCC(=O)c2ccc(F)cc2)c2ccccc2n1	-3%	-16	?	0%	89µM*
O=C(On1c(-c2ccccc2)nc2ccccc2c1=O)c1ccco1	-5%	nt	17µM*	-1%	-24%
CCOC(=O)CCC(=O)NNC(=O)c1ccc(NC(=O)c2ccccc2)cc1	7%	25	30µM*	0%	-25%
CC(C)c1ccc(/C=C/C(=O)Nc2nc3ccc([N+](=O)[O-])cc3s2)cc1	-1%	12	0%	-4%	-12%
Cc1ccc(-c2nn(-c3ccccc3)cc2/C=C2\SC(=S)N(CC(=O)O)C2=O)cc1	9%	-14	30µM*	4%	?
N/C(=N\OC(=O)CSc1ccccc1)c1ccc([N+](=O)[O-])cc1	3%	-23	27µM*	-5%	-1%
O=C(CCCc1ccccc1)Nc1ccccc1[N+](=O)[O-]	2%	0	3.4µM*	-2%	20µM*
Cc1ccc2cccc(O)c2n1	nt	nt	nt	0%	nt
Cc1ccccc1C1CC(=O)Oc2cc(C)c(Br)c(C)c21 (configuration not stated)	nt	nt	nt	nt	-4%
Cc1cccc(NC(=O)CSc2nnc(-c3ccco3)c(-c3ccco3)n2)c1C	-7%	-8	15µM*	-6%	?
O=C(Cc1c[nH]c2ccccc12)NCc1ccc(Cl)cc1Cl	-10%	4	30µM*	3%	-22%
CCc1ccc(OCCCCn2c(CCNC(=O)C3CCCCC3)nc3ccccc32)cc1	nt	nt	nt	-3%	-18%
O=C(NCc1cccnc1)C1CCN(Cc2cc3ccccc3n2Cc2cccc(Cl)c2)CC1	-4%	nt	nt	-8%	1%
COc1ccccc1NS(=O)(=O)c1ccc(O)cc1	9%	-2	3.4µM*	5%	-17%
O=C(Nc1ccccc1)c1ccc(COc2ccccc2)cc1	-5%	17	30µM*	0%	?
Cc1[nH]c2ccccc2c1/C=N/NC(=O)c1ccccc1	0%	-3	2%	-5%	-12%
CCOc1ccc(C2NC(=O)C(C#N)=C(S)N2c2ccc(C)cc2)cc1OC (configuration not stated)	-7%	-6	-24%	2%	18µM*
COC(=O)C(NNc1ccccc1C)(NC(=O)c1ccc(F)cc1)C(F)(F)F (configuration not stated)	nt	-11	27µM*	2%	-29%
Cc1ccc(CSc2nc3c(c(=O)[nH]c(=O)n3C)n2CCC(C)C)cc1	3%	-5	-16%	3%	-12%
O=C(NCCc1nc2ccccc2n1CCCOc1ccccc1Cl)C1CCCCC1	nt	nt	nt	-9%	-9%
CCC(c1nnnn1Cc1ccccc1)N(Cc1ccccc1)Cc1cc2cc(C)ccc2[nH]c1=O (configuration not stated)	nt	nt	nt	-6%	-13%
Cc1ccc(C)c(N2CCN(C(=O)CCS(=O)(=O)c3ccc4c(c3)CCN4C(=O)C3CC3)CC2)c1	-4%	-82*	-5%	1%	-11%
O=Cc1c(OCc2ccccc2)ccc2ccccc12	0%	3	17µM*	-2%	?
CC1C(=O)C(=O)C=CN1C (configuration not stated)	nt	nt	nt	nt	-7%
CCC1Oc2ccccc2N(CC(=O)NCc2cc(OC)ccc2OC)C1=O (configuration not stated)	-1%	nt	nt	-3%	7%
CC(C)(C)CC(C)(C)N=C1Nc2ccc([N+](=O)[O-])cc2N[C@]12C[C@H]1CCCC(=O)N3CC[C@@H](C2)[C@@H]13	nt	nt	nt	-8%	nt
COc1ccc(Cl)cc1/C=C1/C(=O)ON=C1C	-12%	-2	?	3%	?
CCn1c2ccccc2c2cc(CNCc3ccc(OC)cc3OC)ccc21	2%	-11	4%	1%	-12%
